# Screening data (PubChem BioAssay)
# D1 antagonist – human D1 dopamine receptor antagonism. P21728. HEK293 TREx D1 cells, calcium flux, dopamine EC80; stronger effect = lower value. activity change, negative = inhibition, % at 10 µM. 360,000 tested, 3.2% active. AID 504652; in the data active = activity change below about -30%
#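 Using tetracycline-induced force-coupled D1 Hek293 cells and a calcium dye, signals were followed for 180 s after compound, then for 180 s after EC80 dopamine, to detect inhibitors.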
# Epigenetic reg – derepresses silenced GFP reporter in murine cells; murine LDR cells, GFP reporter derepression, 30 h; AID 1865; 280,000 tested, 0.2% active; Potency, µM (doses to about 53.9 µM), hits mostly activators; active = well fitted activation curve with a large enough effect; also: nearly all actives have a fitted effect of over 60% in size
#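 Derepression of a silenced CMV-GFP reporter in murine LDR cells is scored by enumerating GFP-positive cells with a laser-scanning microplate cytometer after 30 hours of treatment at 37 C.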
# TRHR ag – activates the human TRH receptor | P34981 | TRHR cells, calcium flux fluo-8, FDSS agonist mode | activation, % at 2 µM | 360,000 tested, 0.18% active | AID 493084
# Target sequence (P34981 whole entry, looked up): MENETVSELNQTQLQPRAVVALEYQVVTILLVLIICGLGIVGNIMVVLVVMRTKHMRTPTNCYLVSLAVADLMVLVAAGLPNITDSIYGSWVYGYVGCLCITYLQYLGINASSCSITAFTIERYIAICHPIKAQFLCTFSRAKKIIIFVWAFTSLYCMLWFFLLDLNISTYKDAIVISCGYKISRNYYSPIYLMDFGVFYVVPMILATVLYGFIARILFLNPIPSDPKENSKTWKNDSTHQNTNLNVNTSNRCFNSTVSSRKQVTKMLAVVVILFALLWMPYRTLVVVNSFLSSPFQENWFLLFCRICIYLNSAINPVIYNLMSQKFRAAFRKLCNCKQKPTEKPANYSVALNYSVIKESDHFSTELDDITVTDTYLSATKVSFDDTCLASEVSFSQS
#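 Fluo-8-loaded TRHR cells; 10 s baseline, compound added, kinetic Ca2+ fluorescence read 1/s, agonist mode.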
# D1 agonist – activates the human D1 dopamine receptor; activation, % at 2 µM; HEK293 T-REx D1 cells, calcium flux, agonist mode; P21728; AID 504660; 360,000 tested, 1% active
#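 Agonism was scored from calcium flux recorded over 180 s (1 read/s) after pintool compound addition, following a 10-cycle baseline. Cells were inducible force-coupled HEK293 TREx D1, plated overnight at 30 C and loaded with no-wash calcium dye.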
# TRHR enhancer – TRH receptor (human) allosteric enhancement; enhancement, % at 2 µM; TRHR cells, fluo-8 calcium fluorescence, EC20 TRH enhancement; 360,000 tested, 0.66% active; in the data active = enhancement above about 30%
#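 Enhancer read-out: after compound pinning and an initial kinetic agonist-mode read, an EC20 of TRH (10 nM final) was injected and fluo-8 calcium signal (Ex 480/Em 530) followed at 1 s/cycle for 100 cycles in TRHR-expressing cells.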
# D1 PAM – enhances dopamine response at the human D1 receptor; potentiation, % at 10 µM; 360,000 tested, 0.036% active; HEK293 TREx D1 cells, calcium flux, dopamine EC20 potentiation; in the data active = potentiation above about 30%
# Numbers stand for hits; i = inactive; ? = inconclusive; nt = no result given; [ ] = remark or other dose. Sampled rows, rich in hits. Any-hit rate of the full collection: about 4.6%. Rule as the data show it, unless noted: active = activation above about 30%; inactive = the rest.
SMILES,D1 antagonist,Epigenetic reg,TRHR ag,D1 agonist,TRHR enhancer,D1 PAM
COC(=O)Cn1c2ccccc2c2nc3ccccc3nc21,-37.0,nt,i,i,i,i
Cc1ccc(NC(=S)N2CCCC(c3nc4ccc(C)cc4[nH]3)C2)c(C)c1 (centres undefined),-31.3,i,i,i,i,i
CCN(CC)c1nc2ccccc2c(N)c1-c1ccccc1,-33,i,i,i,i,i
O=C(COc1ccccc1Cl)Nc1ccc(Cl)c(-c2nc3ccccc3o2)c1,i,i,i,i,i,i
C=C(CC(=O)OC)C[C@]1(CC(=O)OC)CC2(CC=C(C)C)C(=O)C(C(=O)c3ccccc3)=C(OC(=O)c3ccc(Br)cc3)C(CC=C(C)C)(C1)C2=O (some centres undefined),nt,i[10.1 µM],nt,nt,nt,nt
CCOC(=O)c1ccc(NC(=O)CN2CCN(C(=O)c3ccco3)CC2)cc1,i,nt,i,i,i,i
COc1ccc(N2CCCC2)c(NC(=O)c2ccc([N+](=O)[O-])o2)c1,-36,nt,i,i,i,i
Cc1cc(C)c2c(n1)nn1c(C)c(CCC(=O)Nc3cccc(C)c3C)c(C)nc21,i,i,i,i,i,i
NC(=O)c1ccccc1O,i,i,i,i,i,i
O=C(Cn1ncc(Cl)c(Cl)c1=O)Nc1ccc2c(c1)OCO2,-50,nt,i,i,i,i
COc1cc(OC)c(NC(c2nnc(-c3ccccc3)o2)c2ccc(F)cc2Cl)cc1Cl (centres undefined),i,i,i,i,i,i
COc1ccc(Cc2noc(CN3CCN(c4ccc(Cl)cn4)CC3)n2)cc1OC,-31,i,i,i,i,i
Cn1c(-c2c(N)n(C3CCCC3)c3nc4ccccc4nc23)nc2ccccc21,i,i,i,53,i,i
COc1ccc(/C=C/C(=O)OCC(=O)Nc2cccc(C(C)=O)c2)cc1,i,i,i,i,37.3,i
Cc1ccc(/C=C2\Oc3c(ccc(O)c3CN3CCN(C)CC3)C2=O)cc1,i,i,i,40.0,i,i
CC1=Nc2ccccc2/C1=C\c1nc(-c2ccccc2)oc1O,i,i,i,i,i,i
O=C(Nc1ccc(Cl)c(C(F)(F)F)c1)C(Cc1ccccc1)NS(=O)(=O)c1cccc2nsnc12 (centres undefined),i,i,i,i,i,i
Cc1cc(C)cc(N(CC(=O)NC2CCCCC2)C(=O)CCC(=O)Nc2cc(C)ccn2)c1,i,i,i,i,i,i
CN(CC(=O)Nc1ccccc1Cl)C(=O)CCSc1ccc(F)cc1,i,nt,i,i,i,i
N=c1oc2cc(O)ccc2cc1C(=O)Nc1ccccn1,i,i,i,i,31.0,i
CC1=Nc2ccccc2/C1=C\c1nc(-c2ccc(C(F)(F)F)cc2)oc1O,i,13µM,i,79,i,i
Cc1ccc(CNC(=O)c2cccnc2Sc2cccc(Cl)c2)cc1,i,i,i,45.9,i,i
CN(C)c1ccc(/C=C(/C(=O)c2ccc(Cl)cc2Cl)n2cncn2)cc1,-50,?,75,200,i,i
Cc1ccccc1C(=O)NNC(=S)NC(=O)c1ccc(Cl)cc1Cl,-52.2,i,44.5,157.7,i,i
COc1cc(Cl)c(C)cc1Nc1nc2ccccc2c2nnc(C)n12,i,i,i,i,33.0,i
SMILES,D1 antagonist,Epigenetic reg,TRHR ag,D1 agonist,TRHR enhancer,D1 PAM
CCN(CC)CCN1C(=O)C(=O)/C(=C(/O)c2ccc(OC)cc2)C1c1ccco1 (centres undefined),-34,i,i,i,i,i
CCOC(=O)Cc1csc(NC(=O)c2sc3nc4c(C)cc(C)cc4cc3c2N)n1,i,?,38,85,i,i
O=C1c2cccc3c(N4CCCCC4)ccc(c23)C(=O)N1c1cccc(O)c1,i,11µM,73,300,i,i
Cc1cc(Cl)ccc1OCC(=O)Nc1ccccc1N1CCOCC1,i,i,i,i,i,i
Cc1c(Cl)cccc1-n1ncc(C(=O)NC2CCCC2)c1C1CCN(C(=O)OC(C)(C)C)CC1,-80.0,i,i,i,i,i
COc1cccc(Nc2sc(C(=O)c3ccc4c(c3)OCO4)c(N)c2S(=O)(=O)c2ccccc2)c1,i,i,i,i,i,i
Cc1ccc(OCC(=O)NC(=S)Nc2ccccn2)c(Br)c1,i,nt,i,i,i,i
O=C(NC(Nc1nc2ccc([N+](=O)[O-])cc2s1)(C(F)(F)F)C(F)(F)F)c1cccnc1,-34.9,i,i,35.9,i,i
CCn1cc(CN2CCC(n3nccc3NC(=O)C3CCCC3)CC2)cn1,-51.9,nt,i,i,i,i
O=S(=O)(c1ccccc1)c1nnn2c1nc(NCc1cccs1)c1sccc12,i,i,i,i,i,i
C=CCn1c(CCCOc2ccc(Cl)cc2Cl)n[nH]c1=S,-45.8,i,i,i,i,i
CCC1OCCC=CC1C (centres undefined),nt,i[10.1 µM],nt,nt,nt,nt
CC1C(c2ccccc2)N(C)C(c2ccccc2)C(C)C1(O)C#Cc1ccccc1 (centres undefined),i,i,i,i,39,i
Cc1c(NC(=S)N/N=C/c2ccc(N(C)C)cc2)c(=O)n(-c2ccccc2)n1C,i,i,i,i,i,i
COc1ccc(C(=O)N2CCCCC2CCN2CCOCC2)cc1 (centres undefined),i,i,i,i,i,i
CC(C)(C)NC(=O)C(c1c[nH]c2ccccc12)N(C(=O)Cn1nnc(-c2ccc(Cl)cc2)n1)c1ccccc1F (centres undefined),i,i,i,i,i,50
COc1ccc(-c2nc(C)c(CCNS(=O)(=O)c3cc(C)c(C)cc3C)s2)cc1,i,i,i,i,i,i
COc1cc(C(=O)NCCc2cn3ccccc3n2)cc(OC)c1OC,i,i,i,i,30.1,i
OC(c1cc(C(F)(F)F)nc2c(Cl)cc(Cl)cc12)C1CCCCN1 (centres undefined),i,i,i,32,i,i
COCCNC(=O)C(=O)Nc1c2c(nn1-c1ccccc1)CS(=O)(=O)C2,nt,i,i,i,i,i
COc1cccc(-c2csc(N3CCN(C(=S)Nc4ccccc4OC)CC3)n2)c1,-34.6,i,i,i,i,i
C/C=C(\C)CN1CCc2cc(OC)c(OC)cc2C1,i,i,i,i,32,i
CC(=O)Nc1ccc(-c2nnc3n(Cc4ccc(C)cc4)c(=O)c4ccccc4n23)cc1,i,i,i,i,i,i
COc1ccc(NC(=O)Cn2nnc(C(=O)NCc3ccc4c(c3)OCO4)c2N)cc1,i,i,i,i,i,i
O=C(CSc1ncnc2sccc12)Nc1ccccc1,-61.1,i,i,i,i,i
O=C(CCN1C(=O)CSc2ccccc21)Nc1cccc(C(F)(F)F)c1,i,nt,i,i,i,i
CCC(=O)NNC(=S)NC(=O)c1ccc(C)cc1,i,i,i,i,i,i
